This is part of a sample that, as a whole, favours compounds with a hit. Of some 83,000 tested, about 20% had one in any assay.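 For each line, cells grew in 96-well plates with the test compound present at a single concentration for 48 hours.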 The source made the active and inactive calls. Rule for the calls: active = growth percent below 10; inactive = the rest.
Columns and labels:
Assay in all cases: NCI-60 one-dose screen, 48 h (100 = growth as untreated, 0 = no growth, -100 = all killed)
Details in all cases: 10 µM unless noted
T-47D breast = system: T-47D breast
BT-549 breast = system: BT-549 breast
SW-620 colon = system: SW-620 colon
MCF7 breast = system: MCF7 breast
HCT-116 colon = system: HCT-116 colon
HCC-2998 colon = system: HCC-2998 colon
KM12 colon = system: KM12 colon
MDA-MB-435 melanoma = system: MDA-MB-435 melanoma

Measured: growth

FC(F)(F)c1[nH]ncc1-c1nc2ccc3[nH]ncc3c2c2c1CCCC2
active: T-47D breast 0% | BT-549 breast -24% | SW-620 colon 7.83% | MCF7 breast 1.69% | HCT-116 colon 1.68% | HCC-2998 colon 5.29%
inactive: KM12 colon 11.1%

C=C(C)[C@@H]1CC[C@]2(COC3CCCCO3)CC[C@]3(C)[C@H](CC[C@@H]4[C@@]5(C)C=C(C=O)C(=O)C(C)(C)[C@@H]5CC[C@]43C)[C@@H]12 (stereo partly specified)
active: T-47D breast -48.9% | BT-549 breast -58.5% | SW-620 colon -37.8% | MCF7 breast -58.4% | HCT-116 colon -92.4% | HCC-2998 colon -59% | KM12 colon -10.2%

O=C(O)CCCCCCCCCCN1C(=O)/C(=C2/C(=O)N(CC(=O)O)c3ccc(Br)cc32)SC1=S
inactive: T-47D breast 77.9% | BT-549 breast 105% | SW-620 colon 106% | MCF7 breast 82.9% | HCT-116 colon 87.2% | HCC-2998 colon 115% | KM12 colon 40.2%

COC(=O)c1ccc2cc(OC)c(OC)cc2c1
inactive: T-47D breast 96.1% | BT-549 breast 90.5% | SW-620 colon 99% | MCF7 breast 92.2% | HCT-116 colon 95.6% | HCC-2998 colon 98.8% | KM12 colon 108%

Nc1[nH]nc2nc(-c3ccccc3)n3c4ccccc4nc3c12
inactive: T-47D breast 90.1% | BT-549 breast 105% | SW-620 colon 95.8% | MCF7 breast 92.7% | HCT-116 colon 99.4% | HCC-2998 colon 110% | KM12 colon 104%

C[C@H](c1nc2ccc(C#N)cc2[nH]1)[C@H]1CC[C@H]2[C@@H]3CCC4=CC(=O)CC[C@]4(C)[C@H]3CC[C@]12C
inactive: T-47D breast 29.4% | BT-549 breast 58.9% | MDA-MB-435 melanoma 84.2% | SW-620 colon 89.1% | MCF7 breast 59.5% | HCT-116 colon 49.7% | HCC-2998 colon 67.4% | KM12 colon 68.9%

COc1ccc(C/C(C)=C(\c2ccc(Cl)cc2)c2ccc(OCCCN(C)C)cc2)cc1
inactive: T-47D breast 62.1% | BT-549 breast 91.3% | SW-620 colon 60.8% | MCF7 breast 16.2% | HCT-116 colon 60.3% | HCC-2998 colon 47.1% | KM12 colon 68.6%

O=C1c2cccnc2C(=O)c2c1c(C(=O)OCCc1ccccn1)c1ccccn21
active: T-47D breast -6.8% | BT-549 breast -35.2% | SW-620 colon 2.3% | MCF7 breast -56.8% | HCT-116 colon -48.3% | HCC-2998 colon -70.3% | KM12 colon 4.35%

O=C(NCCCCCCNC(=O)OCc1ccc2c(Cl)cc(Cl)c(O)c2n1)OCc1ccc2c(Cl)cc(Cl)c(O)c2n1
active: T-47D breast -48.5% | BT-549 breast -14.4% | SW-620 colon -62.8% | MCF7 breast -36.7% | HCT-116 colon -54.7% | HCC-2998 colon -88.3% | KM12 colon -74.6%

CCC(C)(C)c1ccc(Nc2ccc(Nc3ccc(C(C)(C)CC)cc3)cc2)cc1
inactive: T-47D breast 58.4% | BT-549 breast 133% | SW-620 colon 85.5% | MCF7 breast 80% | HCT-116 colon 60.5% | HCC-2998 colon 101% | KM12 colon 89.9%

O=C1Nc2ccccc2/C1=N/N1C(=O)CN(CCCl)C1=O
inactive: T-47D breast 102% | BT-549 breast 111% | SW-620 colon 95.1% | MCF7 breast 93.8% | HCT-116 colon 98.6% | HCC-2998 colon 104% | KM12 colon 113%

CCOC(=O)c1cn2ncnc(Oc3ccc(NC(=O)NC4CC4)c(Cl)c3)c2c1C
inactive: T-47D breast 71.9% | BT-549 breast 96.1% | SW-620 colon 97.1% | MCF7 breast 90.5% | HCT-116 colon 95.1% | HCC-2998 colon 101% | KM12 colon 102%

Cn1cc(-c2csc(-c3cn(CCCN4CCOCC4)c4ccc(F)cc34)n2)c2cccnc21
inactive: T-47D breast 41.1% | BT-549 breast 71.6% | SW-620 colon 61% | MCF7 breast 34.1% | HCT-116 colon 72.3% | HCC-2998 colon 65.4% | KM12 colon 34.3%

COc1ccc(-c2cc(C(=O)N3N=C(c4ccc(N)cc4)CC3c3ccc(Cl)cc3)c3cc(OC)ccc3n2)cc1 (stereo unspecified)
active: HCT-116 colon 1.85%
inactive: T-47D breast 66.7% | BT-549 breast 29.8% | SW-620 colon 35.5% | MCF7 breast 38.6% | HCC-2998 colon 83.3% | KM12 colon 52.3%

CCOC(=O)c1ccc[nH]1
inactive: T-47D breast 93.3% | BT-549 breast 77.5% | SW-620 colon 113% | MCF7 breast 92.6% | HCT-116 colon 94.5% | HCC-2998 colon 88.1% | KM12 colon 108%

CCOC(=O)c1c(C)nc2ccccc2c1/C=C/c1ccc(F)cc1
inactive: T-47D breast 23.4% | MDA-MB-435 melanoma 78.7% | SW-620 colon 85.5% | MCF7 breast 23.3% | HCT-116 colon 56.2% | HCC-2998 colon 81.1% | KM12 colon 72.5%

O=C1/C(=C/c2ccc(Cl)cc2)CN(C(=O)C(Cl)Cl)C/C1=C\c1ccc(Cl)cc1
active: T-47D breast -58.3% | MDA-MB-435 melanoma -95.3% | SW-620 colon -78.9% | MCF7 breast -70.8% | HCT-116 colon -86.6% | HCC-2998 colon -91.8% | KM12 colon -81.9%

Clc1ccc(-c2cc(-c3ccccc3)nc(N3CCN(CCCNc4ccnc5cc(Cl)ccc45)CC3)n2)cc1
active: T-47D breast -56.1% | MDA-MB-435 melanoma -61.8% | SW-620 colon -42.3% | MCF7 breast -18.5% | HCT-116 colon -79.6% | HCC-2998 colon -73.4% | KM12 colon 3.69%

Fc1ccc(/C=C/[C@@H]2C[C@@H](F)CCO2)cc1
inactive: T-47D breast 101% | MDA-MB-435 melanoma 97.9% | SW-620 colon 90.2% | MCF7 breast 91.3% | HCT-116 colon 82.2% | HCC-2998 colon 60.6% | KM12 colon 105%

CCCCNC(=O)c1ccc2c(c1)nc(-c1ccccc1)n2C1CCCCC1
inactive: T-47D breast 88.1% | MDA-MB-435 melanoma 99.9% | SW-620 colon 107% | MCF7 breast 82.1% | HCT-116 colon 93.1% | HCC-2998 colon 102% | KM12 colon 88.4%

O=C(NNc1nc2cc(F)ccc2n2c(CN3CCOCC3)ccc12)c1ccccc1
active: SW-620 colon -1.14% | MCF7 breast -6.31% | HCT-116 colon 0.232%
inactive: T-47D breast 11.8% | MDA-MB-435 melanoma 27.3% | HCC-2998 colon 32.8% | KM12 colon 12.2%

O=C(c1ccc(Br)cc1)C(Br)C(c1ccc(Cl)cc1)C(c1ccccc1)[N+](=O)[O-] (stereo unspecified)
inactive: T-47D breast 76.9% | MDA-MB-435 melanoma 95.9% | SW-620 colon 96.4% | MCF7 breast 84.5% | HCT-116 colon 76.2% | HCC-2998 colon 125% | KM12 colon 92.7%

COC(=O)/C=C1/SC(=Nc2ccc(F)cc2)N(CCc2c[nH]c3ccc(O)cc23)C1=O
inactive: T-47D breast 23.7% | MDA-MB-435 melanoma 25.4% | SW-620 colon 53.7% | MCF7 breast 17% | HCT-116 colon 23.1% | HCC-2998 colon 45.9% | KM12 colon 38.3%

O=[N+]([O-])c1c(O)c(Cl)cc(Cl)c1Cl
inactive: T-47D breast 97.6% | MDA-MB-435 melanoma 114% | SW-620 colon 115% | MCF7 breast 98.8% | HCT-116 colon 100% | HCC-2998 colon 96.5% | KM12 colon 112%

Cc1ccc(Cc2cnc(NC(=O)/C=C/c3ccc(C)o3)s2)cc1
inactive: T-47D breast 35.5% | SW-620 colon 22.7% | MCF7 breast 12.3% | HCT-116 colon 27.7% | HCC-2998 colon 65.2% | KM12 colon 16.5%
active: MDA-MB-435 melanoma -52.5%

Nc1nc(N)c2c(n1)NC(c1cccc(Nc3ccnc4cc(C(F)(F)F)ccc34)c1)CC(c1ccc3c(c1)OCO3)=N2 (stereo unspecified)
inactive: T-47D breast 90.6% | BT-549 breast 112% | SW-620 colon 54.6% | MCF7 breast 33.3% | HCT-116 colon 39.9% | HCC-2998 colon 75.7% | KM12 colon 38.6%

COCCn1cc(-c2nc(-c3c[nH]c4ncccc34)cs2)c2ccccc21
active: T-47D breast 4.79% | MDA-MB-435 melanoma 7.74% | MCF7 breast 9.03%
inactive: SW-620 colon 68.6% | HCT-116 colon 66.5% | HCC-2998 colon 34.4% | KM12 colon 16.4%

CC(C)NS(=O)(=O)/N=C1\NC(=O)NC1=C(Cl)Cl
inactive: T-47D breast 79.7% | MDA-MB-435 melanoma 94.3% | SW-620 colon 103% | MCF7 breast 82.7% | HCT-116 colon 102% | HCC-2998 colon 110% | KM12 colon 85.4%

COc1ccc(NC(=O)c2ccc(Nc3ncnc4c3cnn4-c3cccc(F)c3)cc2)cc1
inactive: T-47D breast 96.1% | MDA-MB-435 melanoma 102% | SW-620 colon 103% | MCF7 breast 96.5% | HCT-116 colon 103% | HCC-2998 colon 107% | KM12 colon 100%

c1ccc(Cn2cc3c(c2-c2ccccc2)CCc2cnoc2-3)cc1
inactive: T-47D breast 67% | MDA-MB-435 melanoma 13.5% | SW-620 colon 24.1% | MCF7 breast 51.3% | HCT-116 colon 44.5% | HCC-2998 colon 58.5% | KM12 colon 27.7%

COc1ccccc1S(=O)(=O)Nc1ccc2c3c(cc(CCC(=O)NCCCCNc4cccc5c4C(=O)N(C4CCC(=O)NC4=O)C5=O)cc13)C(=O)N2C (stereo unspecified)
active: T-47D breast 3.74% | SW-620 colon 7.68% | MCF7 breast 6.07%
inactive: MDA-MB-435 melanoma 23.2% | HCT-116 colon 46.2% | HCC-2998 colon 10.9% | KM12 colon 20.2%

CCCc1cc(=O)oc2c(C(=O)CC(C)C)c(O)c(CC=C(C)C)c(O)c12
inactive: T-47D breast 13.5% | MDA-MB-435 melanoma 24.3% | SW-620 colon 27.4% | HCT-116 colon 14.3% | HCC-2998 colon 11% | KM12 colon 18.9%
active: MCF7 breast 7.3%

O=c1ccc2ccc(OCCN3CCCCC3)cc2o1
inactive: T-47D breast 95.5% | MDA-MB-435 melanoma 101% | SW-620 colon 93.9% | MCF7 breast 106% | HCT-116 colon 89% | HCC-2998 colon 98% | KM12 colon 104%

CS(=O)(=O)Nc1cc(-c2ccc3ncnc(Nc4ccc5c(cnn5Cc5ccncc5)c4)c3c2)cnc1Cl
inactive: MDA-MB-435 melanoma 63.2% | SW-620 colon 68.6% | MCF7 breast 31.3% | HCT-116 colon 75.2% | HCC-2998 colon 73.7% | KM12 colon 93.4%
active: T-47D breast 2.48%

CC(=O)c1ccc(-n2cc(CN3CCN(c4cc5c(cc4F)c(=O)c(C(=O)O)cn5C4CC4)CC3)nn2)cc1
active: HCT-116 colon -9.74%
inactive: T-47D breast 96.4% | MDA-MB-435 melanoma 96.3% | SW-620 colon 90% | MCF7 breast 72.9% | HCC-2998 colon 86% | KM12 colon 84.9%

Source: PubChem BioAssay (NCI)
